High-throughput results (PubChem)
Hits are enriched below; roughly 0.77% of the tested compounds scored in any of these assays.
Vif-APOBEC3G blk – blocks the Vif interaction with human APOBEC3G; Q9HC16; HeLa A3G-eYFP + Vif (tagged APOBEC3G with the HIV-1 protein that degrades it), YFP fluorescence, overnight; Potency, µM (highest dose often 46.1 µM), inactives show at the top dose activity, negative = active, hits mostly inhibitors; 410,000 tested, 0.076% active; also: potency is read from the fitted curve at half-maximal effect; % is scaled to controls: 0 for no effect and ±100 for the full control effect; nearly all actives have a fitted effect of over 60% in size
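HeLa cells stably expressing Vif and C-terminally eYFP-tagged A3G, seeded overnight at 37 deg C, then exposed to compound by pintool overnight at 37 deg C. Rise in yellow fluorescence (Ex 488/Em 500-530, Acumen) marks blocked Vif-driven A3G degradation.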
Vif-A3F inh – inhibitors of Vif-A3F interaction; HeLa A3F-eYFP + Vif (tagged APOBEC3F with the HIV-1 protein that degrades it), YFP fluorescence increase; Potency, µM (top dose mostly 46.1 µM), inactives show at the highest dose activity, negative = active; 390,000 tested, 0.2% active; also: potency is read from the fitted curve at half-maximal effect; % of control where 0% means no effect; nearly all actives have a fitted effect of over 65% in size
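HeLa cells stably expressing Vif plus C-terminally eYFP-tagged A3F were seeded, incubated overnight at 37 deg C, dosed with compound, incubated overnight again at 37 deg C. Yellow fluorescence (Ex 488/Em 500-530) reported blocked Vif-mediated A3F-eYFP degradation.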
IL2 activator – activates IL-2 in a cell-based reporter assay; IL-2 activation reporter assay, cell-based qHTS; stimulated with anti-CD3/CD4/CD28 beads; in transgenic mouse T cells; activation, % (series mostly up to about 46 µM); 360,000 tested, 0.065% active; in the data active = activation above about 50%; inconclusive = mostly about 30% to 49%; also: 0% is about no effect
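Unstimulated transgenic mouse T cells preincubated 60 min with compound, then stimulated with anti-CD3/anti-CD4-coated beads plus anti-CD28 for 18 h at 37 degrees C. IL-2 response read as EGFP and DsRed fluorescence by plate cytometry.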
RGS12 GoLoco inh – RGS12 GoLoco-Gai1 interaction inhibition; Potency, µM (top dose mostly 61.6 µM), for the others: at the highest dose activity, negative = inhibition, actives largely listed as inhibitors; P63096; 230,000 tested, 0.44% active; Gai1:RGS12 GoLoco peptide FP, rhodamine, 10 min; AID 880; active = well fitted inhibition curve with a large enough effect, not every such curve was filed as active; inactive = no such curve, though single readings can be large or run the other way; also: potency is read from the fitted curve at half-maximal effect; % is scaled to controls: 0 for no effect and ±100 for the full control effect; nearly all actives have a fitted effect of over 30% in size
KAT2A inh – inhibitors of human GCN5L2 histone acetyltransferase; AID 504327; 390,000 tested, 0.21% active; Potency, µM (series often up to 58.9 µM), inactives show at the highest dose activity change, negative = inhibition, actives largely listed as inhibitors; GCN5L2 HAT assay, ThioGlo1 CoA-SH fluorescence; Q92830; also: potency is read from the fitted curve at half-maximal effect; % is scaled to controls: 0 for no effect and ±100 for the full control effect
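GCN5L2 (20nM final) in 50mM HEPES, 0.1mM EDTA pH 7.5, 0.01% Tween-20 was preincubated 15 min at room temperature with compound, then given ThioGlo1 (50uM), H3(1-25) peptide (75uM) and acetyl-CoA (70uM); CoA-thiol fluorescence (Ex340/Em540) was read at 0 and 20 min.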
PKM2 activator – activators of human pyruvate kinase M2; 260,000 tested, 0.34% active; Potency, µM (titrated, usually from 57.5 µM), without a hit: at the highest dose activation, most hits filed as activators; P14618; purified PKM2, Kinase-Glo ATP luminescence, activation; response scale: 0% is enzyme alone, no compound; also: potency is read from the fitted curve at half-maximal effect; % is scaled to controls: 0 for no effect and ±100 for the full control effect; nearly all actives have a fitted effect of over 55% in size
Target sequence (P14618 whole entry, looked up): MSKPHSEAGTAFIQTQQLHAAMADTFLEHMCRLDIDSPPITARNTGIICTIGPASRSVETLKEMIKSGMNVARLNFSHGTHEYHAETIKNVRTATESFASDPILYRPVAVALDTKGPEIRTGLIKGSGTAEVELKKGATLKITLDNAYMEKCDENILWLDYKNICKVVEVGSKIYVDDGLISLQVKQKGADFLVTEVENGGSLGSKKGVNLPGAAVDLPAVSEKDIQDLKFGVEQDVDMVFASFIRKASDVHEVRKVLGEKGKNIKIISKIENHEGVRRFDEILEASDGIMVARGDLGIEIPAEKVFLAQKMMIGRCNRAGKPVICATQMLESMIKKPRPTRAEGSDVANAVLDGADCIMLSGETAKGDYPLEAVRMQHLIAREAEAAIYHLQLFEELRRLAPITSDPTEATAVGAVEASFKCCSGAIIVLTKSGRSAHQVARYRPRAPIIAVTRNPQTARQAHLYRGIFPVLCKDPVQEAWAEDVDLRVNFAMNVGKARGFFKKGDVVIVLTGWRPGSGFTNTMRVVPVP
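Purified hPK-M2 (>95% pure) converted ADP (0.1 mM final) to ATP with 0.5 mM PEP in 50 mM imidazole pH7.2, KCl, MgCl2, Tween 20, BSA; 1 h at room temperature. ATP detected by Kinase-Glo luminescence.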
* hit, by the source's call. Unless noted, calls follow the shape of the dose curve; as a rule, active = well fitted curve in the direction sought with a large enough effect; inconclusive = small, poorly fitted or top-dose-only effect, or another doubt; inactive = no such curve, though single readings can be large; an effect the other way counts as inactive or inconclusive.

`Cc1cc2ccccn2c1C(=O)c1ccc([N+](=O)[O-])o1` gave Vif-APOBEC3G blk inconclusive, Vif-A3F inh 11µM*, IL2 activator 1, RGS12 GoLoco inh 0%, KAT2A inh -4% and PKM2 activator -1%.
Screening CC(=O)Nc1nc(CC(C)C)cc(-c2ccco2)c1C#N returned Vif-APOBEC3G blk -5%, Vif-A3F inh -5%, IL2 activator -3, RGS12 GoLoco inh 2.8µM* and PKM2 activator -4%.
For Cc1c(C)c2c(OCC(=O)N3CCC(C(=O)O)CC3)cc3c(c2oc1=O)CCC(C)(C)O3 the results were Vif-APOBEC3G blk 0%, Vif-A3F inh -1%, IL2 activator 0, KAT2A inh 16µM* and PKM2 activator 0%.
`COC(=O)c1sc(-c2cccs2)cc1N` gave Vif-APOBEC3G blk -1%, Vif-A3F inh -6%, IL2 activator 0, RGS12 GoLoco inh -4%, KAT2A inh 4% and PKM2 activator -5%.
Screening OC(c1nc2ccccc2[nH]1)C(O)c1nc2ccccc2[nH]1 (centres undefined) returned Vif-APOBEC3G blk -4%, Vif-A3F inh 0%, IL2 activator 2, KAT2A inh -1% and PKM2 activator 4%.
For c1ccc2c(c1)ccc1nnc(SCc3ccc4c(c3)OCCO4)n12 the results were Vif-APOBEC3G blk 0%, Vif-A3F inh 2%, IL2 activator -2, RGS12 GoLoco inh -9%, KAT2A inh -15% and PKM2 activator 22µM*.
For CSc1nc(N)nc(SCC(=O)C(C)(C)C)c1C#N the results were Vif-APOBEC3G blk -1%, Vif-A3F inh -3%, IL2 activator 0, RGS12 GoLoco inh 15%, KAT2A inh -1% and PKM2 activator 1%.
For S=c1nc(-c2cc(Cl)ccc2Cl)[nH][nH]1 the results were Vif-APOBEC3G blk 0%, Vif-A3F inh -7%, IL2 activator -1, RGS12 GoLoco inh 13%, KAT2A inh 3.5µM* and PKM2 activator -6%.
NC(C(=O)O)C(O)c1ccc(O)c(O)c1 (centres undefined) was read as RGS12 GoLoco inh 2% and KAT2A inh 14µM*.
For Cc1noc(C)c1S(=O)(=O)Nc1ccc2c(c1)C(=O)N([C@H](C)CO)C[C@H](C)[C@@H](CN(C)S(=O)(=O)c1ccc(F)cc1)O2 the results were Vif-APOBEC3G blk -3%, Vif-A3F inh 0%, IL2 activator 1 and KAT2A inh -1%.
For O=C(NCc1ccccc1C(F)(F)F)C1CCC(=O)N(C2CC2)C1 (centres undefined) the results were Vif-APOBEC3G blk -2%, Vif-A3F inh 8%, IL2 activator 0 and KAT2A inh 1%.
For CCN1CCN(C(CNS(=O)(=O)c2ccc(Cl)cc2)c2ccccc2)CC1 (centres undefined) the results were Vif-APOBEC3G blk 3%, Vif-A3F inh -2%, IL2 activator 1 and KAT2A inh -2%.
Screening Cc1c2ccccc2nc2c(F)c(N(C)C)c(F)c(F)c12 returned Vif-APOBEC3G blk inconclusive, Vif-A3F inh 25µM*, IL2 activator 13, RGS12 GoLoco inh -39%, KAT2A inh -19% and PKM2 activator -2%.
Screening O=C(Oc1ccccc1)N1CCC[C@@]2(CCN(c3ccncc3)C2)C1 returned RGS12 GoLoco inh -1% and KAT2A inh 12%.
`N#Cc1cc(-c2ccccc2)nn1-c1ccccc1` gave Vif-APOBEC3G blk 0%, Vif-A3F inh -5%, IL2 activator -4, RGS12 GoLoco inh 13µM*, KAT2A inh inconclusive and PKM2 activator -18%.
Screening COc1ccc(C(=O)OCc2nnc(-c3ccccc3)o2)cc1S(=O)(=O)N1CCOCC1 returned Vif-APOBEC3G blk -6%, Vif-A3F inh 3%, IL2 activator -4 and KAT2A inh -20%.
O=c1c(O)c(-c2cccs2)oc2ccccc12 was read as Vif-APOBEC3G blk inconclusive, Vif-A3F inh 2.8µM*, IL2 activator 11, RGS12 GoLoco inh -2%, KAT2A inh -2% and PKM2 activator 1%.
For CCCCN1C(=O)/C(=C/C=C2/CC(C)(C)CN2C)SC1=S the results were Vif-APOBEC3G blk 3.5µM*, Vif-A3F inh inconclusive, IL2 activator 21, RGS12 GoLoco inh 22%, KAT2A inh -13% and PKM2 activator 2%.
CCN(CC)c1ccc2cc(-c3nc4ccccc4n3C)c(=O)oc2c1 was read as Vif-APOBEC3G blk inconclusive, Vif-A3F inh 11µM*, IL2 activator 1, RGS12 GoLoco inh 11%, KAT2A inh -13% and PKM2 activator -16%.
For O=C(NCc1cccs1)C1CCN(S(=O)(=O)c2cccs2)CC1 the results were Vif-APOBEC3G blk 3%, Vif-A3F inh -1%, IL2 activator -2, RGS12 GoLoco inh -8%, KAT2A inh 1% and PKM2 activator 16µM*.
Screening O=C(NNc1c(Cl)cccc1Cl)c1c(F)cccc1Cl returned Vif-APOBEC3G blk 7%, Vif-A3F inh 12%, IL2 activator 3, RGS12 GoLoco inh -11%, KAT2A inh -2% and PKM2 activator 8%.
`COC(=O)C1=NN(C(C)=O)C2(CC(=O)N(c3cc(C)cc(C)c3)C2=O)C1` (centres undefined) gave Vif-APOBEC3G blk 0%, Vif-A3F inh -1%, IL2 activator -1, RGS12 GoLoco inh -8%, KAT2A inh -1% and PKM2 activator 1%.
CN(C)c1ccc(/C=C/c2cccc[n+]2[O-])cc1 was read as Vif-APOBEC3G blk -5%, Vif-A3F inh inconclusive, IL2 activator 3, RGS12 GoLoco inh -13%, KAT2A inh -4% and PKM2 activator -6%.
For COc1ccc2nc(SCC(C)=O)c(C#N)cc2c1 the results were Vif-APOBEC3G blk inconclusive, Vif-A3F inh 3.5µM*, IL2 activator 7, RGS12 GoLoco inh -24%, KAT2A inh -6% and PKM2 activator 2%.
For CCOc1cc(/C=C2/C(=N)N3C(=NC2=O)SN=C3S(C)(=O)=O)ccc1OC(=O)c1ccco1 the results were Vif-APOBEC3G blk -7%, Vif-A3F inh 13µM*, IL2 activator 26 and KAT2A inh -18%.
For COc1ccc(/C=C/c2nc3ccccc3n2C)cc1 the results were Vif-APOBEC3G blk 1%, Vif-A3F inh -5%, IL2 activator -3, RGS12 GoLoco inh 10%, KAT2A inh -14% and PKM2 activator -59%.
